# Shown are actives, neighbours in structure and some others; about 2.4% of the full set was active somewhere.
# EP2 mod: EP2 receptor modulators, cAMP readout, primary screen, cell-based, HTRF cAMP, PGE2 stimulation; Prostaglandin E2 receptor EP2 subtype (Homo sapiens), P43116; EP2-expressing cells, cAMP HTRF FRET, PGE2 co-stimulation; induction, % at 25 µM; 0.83% of 260,000 active; AID 940, 2007;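 active = compounds whose cAMP rise, as percent of the full-agonist control response, exceeds 60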;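 note: rat C6 glioma line stably carrying human EP2 under a CMV promoter; the protocol text gives 20 µM as final concentration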
# S1P3 antagonist: S1P3 receptor antagonists, primary screen, cell-based. inhibition, % at 4.98 µM. CHO S1P3 NFAT-BLA reporter, FRET fluorescence, antagonist mode. AID 485, 2006. Sphingosine 1-phosphate receptor 3 (Homo sapiens), Q99500. 0.27% of 170,000 active;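 active = inhibition above the plate cutoff, the mean inhibition of test wells on that plate plus 3 SD, cut at about 28% in these data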;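 note: cells challenged with S1P at its EC80 of 0.8 µM; blue over green emission ratio from cleaved BLA substrate after 4 h stimulation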
# S1P4 antagonist: S1P4 receptor antagonists, primary screen, cell-based; Sphingosine 1-phosphate receptor 4 (Homo sapiens), O95977; S1P4-expressing cells, antagonist mode, reporter read-out; inhibition, % at 4.98 µM; 0.26% of 220,000 active; AID 1510, 2009; in the data active = inhibition above about 29%
# PGE2 EP2 inh: human EP2 receptor antagonists, primary screen, TR-FRET cAMP, C6 glioma cells; Prostaglandin E2 receptor EP2 subtype (Homo sapiens), P43116; C6 glioma cells expressing human EP2; cells stimulated with saturating PGE2; inhibition, % at 25 µM; 0.52% of 260,000 active; AID 1422, 2008;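 active = percent inhibition above 40 after rounding to a whole number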;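 note: rat C6 glioma host cells with rolipram phosphodiesterase inhibitor present; the protocol text gives 20 µM as final concentration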
# S1P4 agonist: S1P4 receptor agonists, primary screen, cell-based | S1P4-expressing cell line, agonist reporter assay | activation, % at 4.98 µM | 0.35% of 220,000 active; in the data active = activation above about 11%
# Insulin prom inh: inhibitors of insulin promoter-driven GFP, primary screen, imaging, TRM-6 cells (human fetal islet line), eGFP reporter, cell count | inhibition, % at 2 µM | AID 1273, 2008 | 0.9% of 130,000 active | reporter expression induced with tamoxifen;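 active = inhibition above the mean plus 3 SD, with well images judged a real hit on visual review, cut at about 60% in these data, passing the limit was not always enough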
# S1P4 agonist cf: S1P4 receptor agonists, retest, confirmation, cell-based, high throughput | shares compounds with S1P4 agonist | S1P4 agonist cell-based reporter assay | activation, % at 4.98 µM | 7% of 740 active; in the data active = activation above about 12%
# S1P1 ag: S1P1 receptor agonists, human, counter-screen for S1P4 agonist project, cell-based; shares compounds with S1P4 agonist; S1P1 agonist cell-based assay, activation; activation, % at 4.98 µM; 4% of 740 active; in the data active = activation above about 21%
# Target sequence (P21453 whole entry, looked up): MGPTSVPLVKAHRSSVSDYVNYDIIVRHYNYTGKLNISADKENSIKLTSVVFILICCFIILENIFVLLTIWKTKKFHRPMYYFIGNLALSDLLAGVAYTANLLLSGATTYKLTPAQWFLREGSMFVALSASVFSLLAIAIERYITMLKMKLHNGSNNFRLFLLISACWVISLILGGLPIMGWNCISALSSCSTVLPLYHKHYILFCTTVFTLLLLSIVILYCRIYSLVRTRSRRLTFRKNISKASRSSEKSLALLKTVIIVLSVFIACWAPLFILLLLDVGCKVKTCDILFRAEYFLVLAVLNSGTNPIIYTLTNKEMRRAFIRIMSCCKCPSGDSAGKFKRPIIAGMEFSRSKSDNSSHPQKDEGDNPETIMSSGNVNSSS
# S1P4 antag cf: S1P4 receptor antagonists, human, confirmation, cell-based; 71% of 520 active; shares compounds with S1P4 antagonist; S1P4-expressing cell line, antagonist mode, reporter read-out; inhibition, % at 4.98 µM; AID 1524, 2009; in the data active = inhibition above about 30%
# S1P1 antagonist: S1P1 receptor antagonists, human, counter-screen for S1P4 antagonist project, cell-based; AID 1564, 2009; inhibition, % at 4.98 µM; shares compounds with S1P4 antagonist; 37% of 520 active; cell-based S1P1 antagonist counterscreen, inhibition; in the data active = inhibition above about 40%;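 note: receptor stimulated with S1P near its EC80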
# Hits are given with their value; - = inactive; . = no result given.
SMILES,EP2 mod,S1P3 antagonist,S1P4 antagonist,PGE2 EP2 inh,S1P4 agonist,Insulin prom inh,S1P4 antag cf,S1P1 antagonist,others
COc1cc2c(cc1/C=C/[N+](=O)[O-])OCO2,-,-,41.5,102.6,-,-,86.8,-,
N[C@@H](Cc1cc(Br)c(O)c(Br)c1)C(=O)O,-,-,-,-,-,-,.,.,
CC1CCC/C=C/C2CC(O)CC2C(O)/C=C/C(=O)O1 (stereo not given),-,.,47.2,.,-,-,83.1,-,
N=c1c(C(N)=O)cc(Cl)cn1Cc1ccccc1,-,.,.,-,.,.,.,.,
COc1ccc(-c2n(-c3ccccn3)c3ccccc3[n+]2-c2ccccn2)cc1,-,-,33.0,-,-,.,-,-,
OC1(c2ccc(F)cc2)CC2CCC(C1)N2Cc1nnnn1Cc1ccco1 (stereo not given),-,.,.,-,.,.,.,.,
CCOC(=O)c1c(-n2c(C)cc(/C=C3\C(=O)NC(=O)N(C)C3=O)c2C)sc2c1CCCC2,-,.,-,-,12.9,.,.,.,S1P4 agonist cf=24.3;S1P1 ag=-
CNc1cc(Cl)c2nonc2c1[N+](=O)[O-],-,-,74.3,-,-,.,113.6,-,
Cc1ccc2c(c1)C(=O)CC1(CCNCC1)O2,-,.,.,-,.,.,.,.,
CCc1cccc2c(CC(=O)N(C)CCN(C)C)c(C)[nH]c12,-,.,.,-,.,.,.,.,
Cc1ccc(O)c(C(=O)c2cc(C(=O)NCCC(C)C)c(=O)n(CCC(C)C)c2)c1,-,-,-,-,15.2,-,.,.,S1P4 agonist cf=-;S1P1 ag=-
Oc1ccc([C@H](O)[C@@H]2CCCCN2)cc1O,-,.,.,-,.,.,.,.,
Cc1nc2ccc(NC(=O)CN3CC=C(c4ccc(C)o4)CC3)cc2[nH]1,-,.,.,.,.,.,.,.,
O=C(CN1C(=O)CN=C(c2ccccc2Cl)c2c1sc1c2CCCC1)N1CCOCC1,-,.,.,-,.,.,.,.,
Cc1cc([N+](=O)[O-])c2ccccc2[n+]1[O-],-,-,78.9,-,-,.,113.7,112.0,
CCC(=NCC1CCCO1)c1c(O)n(-c2ccccc2C)c(=O)[nH]c1=O (stereo not given),-,-,-,-,93.3,.,.,.,S1P4 agonist cf=-;S1P1 ag=-
C=C1[C@@H](C)[C@H]2[C@H](Cc3ccccc3)NC(=O)[C@]23OC(=O)/C=C/[C@H](O)CCC[C@@H](C)C/C=C/[C@H]3[C@@H]1O,-,-,44.0,-,-,.,51.4,42.9,
CC1(C)C[C@H]2C=C(C=O)[C@]3(C=O)C[C@]3(C)[C@H]2C1,-,-,70.2,88.3,-,-,114.8,117.7,
Cc1c(C(=O)Nc2ccccc2)cc(-c2ccccc2)n1CCCN1CCOCC1,-,-,34.4,-,-,.,-,-,
Nc1ccc([As](=O)(O)O)cc1,-,-,-,-,-,-,.,.,
CN1CCN(c2ccc([N+](=O)[O-])c3no[n+]([O-])c23)CC1,-,-,48.6,-,-,.,76.3,-,
COc1ccc(CN2CCN(C(=O)COc3ccccc3)CC2)c(OC)c1OC,-,.,.,-,.,.,.,.,
CCNC(=O)NC(=O)C(C)OC(=O)c1c(C)nn(Cc2ccccc2)c1Cl (stereo not given),-,-,-,-,30.9,-,.,.,S1P4 agonist cf=52.7;S1P1 ag=-
COC(=O)C1CN(C#N)N(c2ccc(Cl)cc2)C12c1ccccc1-c1ccccc12 (stereo not given),-,.,66.4,-,-,-,121.4,94.2,
CCN1CC2(CO)CCC(O)C34C5CC6C(OC)CC(O)(C5C6OC)C(O)(C(OC)C23)C14 (stereo not given),-,.,.,-,.,.,.,.,
SMILES,EP2 mod,S1P3 antagonist,S1P4 antagonist,PGE2 EP2 inh,S1P4 agonist,Insulin prom inh,S1P4 antag cf,S1P1 antagonist,others
C[C@H]1C/C=C/[C@H]2[C@H](O)[C@H](C)[C@@](C)(O)[C@H]3[C@H](Cc4ccccc4)NC(=O)[C@]32[C@H](O)/C=C/[C@](C)(O)C1,.,.,.,-,.,.,.,.,
O=C1NC(=O)N(c2ccc3c(c2)OCO3)C(=O)/C1=C/c1ccsc1,-,-,-,-,-,.,.,.,
O=C(c1ncoc1-c1ccc(F)cc1)N1CC2CC(C1)c1cccc(=O)n1C2 (stereo not given),-,.,.,-,.,.,.,.,
O=C(Nc1ccccc1O)c1ccc(Cl)c(S(=O)(=O)N2CCCCCC2)c1,-,.,.,-,.,.,.,.,
NC(=O)c1cn(C2OC(CO)C(O)C2O)c2ncnc(N)c12 (stereo not given),-,-,72.1,-,-,63.6,78.9,41.9,
COc1ccc(CN2CCN(C(=O)COc3ccc(C)cc3)CC2)c(OC)c1,-,.,.,-,.,.,.,.,
COc1ccc(Oc2cc(NC(=O)c3nn(C)cc3[N+](=O)[O-])cc([N+](=O)[O-])c2)cc1,-,.,85.9,-,-,-,108.2,-,
O=C1C(=O)c2ccccc2-c2ccccc21,-,.,98.5,44.6,-,-,115.9,142.9,
